Compound activity (PubChem BioAssay)
AHR activator – activates the human aryl hydrocarbon receptor. AHR-responsive luciferase reporter cells, luminescence. activation, % at 5 µM. actives 2.5% (n = 320,000). AID 2796; in the data active means activation above about 47%;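 further: 0% = vehicle wells and 100% = reference agonist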
AI-2 QS modul – modulates the Vibrio harveyi AI-2 quorum sensing system; Vibrio harveyi JMH597 AI-2 luminescence/OD600 ratio, 9 h; hits give low values; strain lacks LuxN and CqsS sensors; 0 = neutral-control median; AID 2094; activity change, % at 7.5 µM; actives 0.4% (n = 300,000); in the data active means activity change below about -75%, passing the limit was not always enough;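 further: luminescence divided by OD600 gain over 9 h not by final OD600 alone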
NTR1 agonist – agonists of human neurotensin receptor NTR1 | activation, % at 20 µM | NTR1-U2OS beta-arrestin-GFP spot imaging, agonist mode | actives 0.17% (n = 330,000) | P30989;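 active means activation at or above 40% of the spot to cytoplasm intensity ratio, with at least 20 cells analyzed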;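 further: 0% = DMSO without peptide and 100% = 100 nM NTR1 peptide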
Target sequence (P30989 whole entry, looked up): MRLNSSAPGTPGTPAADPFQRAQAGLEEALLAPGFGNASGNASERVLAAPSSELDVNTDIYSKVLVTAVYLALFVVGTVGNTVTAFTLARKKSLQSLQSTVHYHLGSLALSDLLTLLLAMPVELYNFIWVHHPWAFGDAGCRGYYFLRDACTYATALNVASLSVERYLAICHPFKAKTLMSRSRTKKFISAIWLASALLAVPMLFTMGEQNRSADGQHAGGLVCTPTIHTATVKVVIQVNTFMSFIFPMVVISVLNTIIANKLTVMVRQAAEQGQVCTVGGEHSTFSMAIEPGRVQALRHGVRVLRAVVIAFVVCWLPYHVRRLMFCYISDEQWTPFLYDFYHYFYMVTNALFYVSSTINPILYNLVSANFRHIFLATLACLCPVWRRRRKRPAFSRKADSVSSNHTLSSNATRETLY
Cardio protect – modulators protecting cardiomyocytes from myocardial damage; H9c2 cardiomyocytes, H2O2 injury protection, ATPLite, 2 h; actives 0.63% (n = 360,000); protection from H2O2 cell death, % at 20 µM;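 active means compounds giving at least 50% protection of heart cells from peroxide-induced death in the single-dose screen, raw or plate-pattern-corrected value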;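 further: 0% = DMSO wells with peroxide and 100% = DMSO wells without peroxide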
NR3A LBD binder – NR3A (human) ligand-binding domain modulation. NR3A LBD differential scanning fluorimetry, Tm shift; 0% = protein alone, 100% = glycine-bound protein. actives 2.5% (n = 340,000). AID 1259313. Tm shift relative to glycine control, % at 25 µM;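 active means melting temperature shift of at least 10% of the positive control shift, at one fixed dose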
Mot1-301 SUMO – SUMOylation pathway inhibition by Mot1-301 growth rescue. S. cerevisiae Mot1-301 growth rescue, ATP luminescence, 38.5C; percent above DMSO median, 100 means doubled. growth rescue, % at 18.8 µM. actives 1% (n = 320,000);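 active means every valid replicate shows activation above 250% relative to neutral control wells; inactive means the rest, any valid replicate at or below 250%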;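 further: OY570 slx delta 5 strain wells were the positive control but not used for scaling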
Starred values were filed as active, the others as inactive; x = no result given. Rows were chosen to be rich in hits. Some 6.2% of all compounds tested hit in one or more screens of this group.

SMILES	AHR activator	AI-2 QS modul	NTR1 agonist	Cardio protect	NR3A LBD binder	Mot1-301 SUMO
O=C1c2ccccc2NC(c2ccc3c(c2)OCCO3)N1c1ccc2c(c1)OCCO2 (stereo not drawn)	2	7	-1	-9	0	-12
CCOC(=O)CSc1nc(-c2ccccc2)nc2c1oc1ccccc12	48*	14	8	-1	3	453
S=C(NC1CCCC1)N1CCN(c2ccccn2)CC1	57*	-6	-1	0	0	5
COc1ccc(C(=O)Nc2ccc(NC(=O)Cc3ccccc3)cn2)cc1	1	17	-2	9	-2	24
COc1ccc(OC)c(NC(=O)Nc2ccc(O)c3ccccc23)c1	49*	6	2	-2	-5	-4
Cc1ccc([N+](=O)[O-])cc1N=Nc1c(-c2ccc([N+](=O)[O-])cc2)[nH]n(C(N)=S)c1=O	x	10	x	-23	30*	x
CCc1nc2c(OCCn3cccc3)cccn2c1N(C)C(=O)c1ccc(OC)cc1	x	x	x	5	x	x
COc1cccc(-c2nn(-c3ccccc3)cc2CN(C)C(C)c2ccon2)c1 (stereo not drawn)	68*	25	3	10	-2	52
O=C1CC(c2ccccc2)CC(O)=C1C=Nc1cccc(Cl)c1 (stereo not drawn)	48*	8	1	0	-2	82
COC(=O)C1C2CC(=O)C(C2)C1C(=O)OC (stereo not drawn)	x	x	x	-1	0	x
COc1cccc2c(N/N=C/c3ccccc3)cc(C)nc12	6	18	1	3	2	-1
COc1ccc(N(CCCN2C(=O)c3cccc4cccc(c34)C2=O)C(=O)c2ccncc2)cc1	76*	35	4	14	0	-11
Oc1c(Cl)cc(Cl)cc1CNc1nc2ccccc2[nH]1	4	-29	6	-19	10*	-16
COc1ccccc1NC(=S)N1CCNC(=O)C1CC(=O)Nc1cccc(C)c1 (stereo not drawn)	0	20	-1	-2	0	4
Cc1ccc2cc(CN(CCN(C)C)C(=O)Nc3ccc(Cl)cc3)c(=O)[nH]c2c1	13	7	2	-18	11*	0
CCCCCNC(=O)C(=O)C1C(=O)Nc2ccccc21 (stereo not drawn)	25	19	-1	-2	28*	-23
COc1ccc(NC(=O)c2ccc(-c3ccccc3Cl)o2)cc1	14	28	1	-19	0	-10
COC(=O)C1(Cc2ccc3c(c2)CCC3)Cc2ccc3c(c2C1=O)CCC3 (stereo not drawn)	x	x	x	-14	-1	x
FC(F)Oc1ccc(NC(=S)N2CCc3ccccc32)cc1	51*	-10	2	-6	-5	-10
Nc1nonc1-n1nnc(C(=O)N/N=C/c2ccccc2)c1CN1CCc2ccccc21	4	25	1	1	1	-8
COc1cc(C(=O)NN=Cc2ccc(N(C)C)cc2)cc(OC)c1OC	x	x	x	4	x	x
CC(C)(C)C(=O)[C@@H]1[C@@H]2C(=O)N(C3CCCCC3)C(=O)[C@@H]2[C@H]2c3ccccc3C=CN12	93*	x	2	-2	4	-3
COc1ccc(CCNC(=O)COC(=O)Cc2c[nH]c3ccccc23)cc1OC	26	x	2	3	-2	0
COc1cccc(-c2cc3nc(-c4ccccc4)cc(N4CCCC(O)C4)n3n2)c1 (stereo not drawn)	74*	4	10	22	10	-12
COc1ccc(CCC(=O)Nc2ccc(OC)c(S(=O)(=O)N3CCCCC3)c2)cc1	1	x	-1	-4	0	-7
SMILES	AHR activator	AI-2 QS modul	NTR1 agonist	Cardio protect	NR3A LBD binder	Mot1-301 SUMO
CC1(c2cc(F)ccc2F)NC(=O)N(CC(=O)Nc2cccc(S(=O)(=O)N3CCCC3)c2)C1=O (stereo not drawn)	0	x	1	-3	0	-27
CCN(CC)C(=O)/C(=C/c1cn(S(=O)(=O)N(C)C)c2ccccc12)NC(=O)c1ccc(OC)cc1	1	20	1	0	-1	14
CCC(CC)C(=O)N1CC(=O)Nc2ccc(F)cc2C1c1ccc(F)cc1 (stereo not drawn)	4	23	2	8	1	-5
COc1cc(/C=N/NC(=O)NC23CC4CC(CC(C4)C2)C3)ccc1OCC(N)=O	2	2	7	62*	-2	40
Cc1ccc(NC2=CC(=O)C(=O)c3ccccc32)c(C)c1	26	x	-2	-28	-3	-15
Fc1ccc(-c2n[nH]c(=S)n2Cc2ccccc2)cc1	0	-3	-1	-4	0	-4
O=C(Nc1cccc(C(F)(F)F)c1)c1cccnc1	56*	12	0	-3	1	16
CC(=O)c1ccc(NC(=S)NC(=O)/C=C/c2ccccc2)cc1	2	-17	0	0	4	-11
CCN(CC)CCNC1=NCCn2c1cc1cc(OC)ccc12	58*	26	-1	12	-2	184
Cc1ccsc1C(=O)Nc1ccc(O)c(-c2nc3ccccc3s2)c1	46	9	7	-5	8	79
COC(=O)Cc1n[nH]c(=O)c2ccccc12	6	21	0	59*	0	-9
COc1ccc(Cl)cc1C(=O)NC(=S)Nc1cc(-c2nc3ccccc3[nH]2)ccc1C	46	14	3	-22	18*	-9
CCC(=O)N1CCc2cc(S(=O)(=O)CCC(=O)N3CCN(c4ccc(C(C)=O)cc4)CC3)ccc21	0	13	0	-5	-3	3
CCCC(=O)Nc1cc(C)cn(Cc2c(F)cccc2Cl)c1=O	-2	19	1	-6	2	1
Cc1[nH]c2ccccc2c(=O)c1CN(C)Cc1ccccc1	3	2	-2	9	0	331*
O=C(CSc1nc2nc(-c3cccs3)cc(C(F)(F)F)c2c(=O)[nH]1)Nc1c(F)c(F)c(F)c(F)c1F	3	15	29	-24	22*	-19
CCSC1=N/C(=C\c2ccc(C)s2)C(=O)S1	6	12	1	-3	13*	-2
CC1=C(C(=O)Nc2ccccc2)C(c2cccnc2)n2nc(-c3cccnc3)nc2N1 (stereo not drawn)	1	7	-2	-2	0	0
Cc1cccc(-c2nc(S(=O)(=O)c3ccc(F)cc3)c(NCCCN3CCOCC3)o2)c1	7	30	1	8	-4	1
Cc1ccccc1-c1cc2nc(Oc3cccc4ccccc34)n(C)c(=O)c2s1	x	x	x	1	x	x
COc1ccccc1C(=O)NC(=S)Nc1ccccc1N1CCCC1	53*	40	2	1	x	-18
C1=C(c2ccccc2)CCN(c2nc3ccccc3n3cnnc23)C1	79*	1	6	67*	-1	4
CC(=O)Nc1ccc(N=Nc2ccc(O)cc2)cc1	11	29	1	-11	15*	-10
CN(C)S(=O)(=O)Oc1ccsc1C(=O)Nc1cccc(Cl)c1Cl	60*	-3	0	-14	-13	-27
COc1ccc(S(=O)(=O)N2CCCCCC2)cc1NC(C)C(=O)Nc1ccc(NC(C)=O)cc1 (stereo not drawn)	x	x	x	3	2	x
CCCCCc1ccc(-c2ccc(=O)[nH]n2)cc1	0	-77*	2	-11	1	20
